An excerpt weighted towards active compounds, which were near 32% of everything screened.
CYP2C19 inh: blockers of cytochrome P450 2C19 activity – biochemical, luminescence, ADME assay, primary screen; CYP2C19 Supersomes, luciferin-H EGE luminescence, 30 min; inhibition, % at 5 µM; AID 778, 2007; 96,000 compounds, 21% hits; P33261;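 active = CYP2C19 inhibition above a set limit at 5 µM in the primary screen, cut at about 50% in these data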;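 note: plate controls were negative control wells for no effect and 2.5 mM tranylcypromine positive control for full effect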
CYP2C19 act: human CYP2C19 activators, primary screen, biochemical, luminescence. Cytochrome P450 2C19 (Homo sapiens), P33261. recombinant CYP2C19, luciferin-H EGE luminescence; hits give high values; 0 = fully inhibited enzyme, 1 = untreated enzyme. activation factor at 5 µM. 96,000 tested, under 10 active. AID 1025, 2008;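 active = activation factor of at least 2 at 5 µM in the primary screen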;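 note: 0 = wells with 2.5 mM tranylcypromine and 1 = vehicle-only wells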
CYP2C9 act: human CYP2C9 activators, primary screen, biochemical, luminescence; AID 1024, 2008; 96,000 compounds, 1.4% hits; Cytochrome P450 2C9 (Homo sapiens), P11712; recombinant CYP2C9, luciferin-H conversion; hits give high values; factor 1 = untreated enzyme, 0 = blocked; activation factor at 5 µM;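 active = activation factor of 2 or more for CYP2C9 at a 5 µM dose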;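 note: 0 = sulfaphenazole-blocked wells and 1 = vehicle-only wells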
Target sequence (P11712 whole entry, looked up): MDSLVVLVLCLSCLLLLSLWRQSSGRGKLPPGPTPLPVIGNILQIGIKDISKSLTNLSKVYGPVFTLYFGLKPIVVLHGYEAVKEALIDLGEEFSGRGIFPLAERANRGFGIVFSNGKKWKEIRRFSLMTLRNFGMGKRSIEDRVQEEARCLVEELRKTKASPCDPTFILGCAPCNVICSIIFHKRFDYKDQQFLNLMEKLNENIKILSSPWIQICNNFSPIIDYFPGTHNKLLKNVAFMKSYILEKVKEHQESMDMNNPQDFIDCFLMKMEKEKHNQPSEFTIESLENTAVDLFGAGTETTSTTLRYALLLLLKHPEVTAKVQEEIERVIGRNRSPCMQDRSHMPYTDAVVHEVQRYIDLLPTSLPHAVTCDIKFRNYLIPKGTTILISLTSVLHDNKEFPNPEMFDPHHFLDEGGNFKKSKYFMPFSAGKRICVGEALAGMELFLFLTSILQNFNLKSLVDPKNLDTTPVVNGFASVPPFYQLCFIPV
CYP2C9 inh: blockers of cytochrome P450 2C9 activity – biochemical, luminescence, ADME assay, primary screen; 96,000 compounds, 20% hits; AID 777, 2007; inhibition, % at 5 µM; CYP2C9 Supersomes, luciferin-H conversion; P11712;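 active = blocking of liver enzyme CYP2C9 beyond about 50% at 5 µM, limit read from the data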
PostGolgi yeast: phenotypic screen on post-Golgi transport, primary screen; post-Golgi transport phenotypic cell assay; AID 739, 2007; 98,000 compounds, 0.9% hits; inhibition, % at 10 µM;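 note: yeast cells grown in 1536-well plates; yeast grown about 18 h at 30C before absorbance read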
PostGolgi ctrl: growth inhibition of yeast control strain, primary screen, counter-screen for post-Golgi transport modulator project | AID 738, 2007 | efflux-deficient yeast background strain, growth absorbance A615, 16 h | inhibition, % at 10 µM | 98,000 compounds, 5% hits
* hit, by the source's call; . = no result given. Cut-off read from the data, not from the text of the source, unless noted: active = inhibition above about 30%; inactive = the rest.

SMILES | CYP2C19 inh | CYP2C19 act | CYP2C9 act | CYP2C9 inh | PostGolgi yeast | PostGolgi ctrl
Cc1cc(-n2c(=O)c(C#N)cc3c(=O)n4ccccc4nc32)no1 | -12 | 1.1 | 1.1 | -8 | -3 | -5
CC(C)CN1C(=O)c2ccc(C(=O)Nc3ccncc3)cc2C1=O | 98* | 0 | 0 | 97* | -1 | 6
Cc1c(Cl)c([N+](=O)[O-])nn1CC(=O)Nc1c(C)n(C)n(-c2ccccc2)c1=O | 30 | 0.7 | 0.9 | 10 | -6 | 10
CCOC(=O)N1CCN(C(=O)c2cn(CC)c3ccc(S(=O)(=O)N4CCCC4)cc3c2=O)CC1 | 1 | 1 | 0.8 | 22 | 21 | 1
COC(=O)Cc1cn(-c2ncc(C(F)(F)F)cc2Cl)c2ccccc12 | 74* | 0.3 | 0.3 | 71* | -7 | 16
O=C(CN(c1ccccc1)S(=O)(=O)c1ccccc1)N1CCN(Cc2ccc3c(c2)OCO3)CC1 | 69* | 0.3 | 0.1 | 89* | 4 | 6
CCOC(=O)c1cccc(NC(=O)C(C)N2C(=O)c3ccccc3C2=O)c1 (centres undefined) | 57* | 0.4 | 0 | 97* | -6 | 9
Cn1cnnc1SCc1ccc(C(=O)n2ncc(C#N)c2N)cc1 | -3 | 1 | 1 | -5 | -4 | 4
CCOc1cccc(-c2nnc3sc(-c4cc(OC)c(OC)c(OC)c4)nn23)c1 | 36 | 0.6 | 0.4 | 63* | . | .
Cc1csc(SCC(=O)Nc2cccc(S(=O)(=O)N3CCCC3)c2)n1 | 81* | 0.2 | 0.2 | 78* | 9 | 16
O=C1C2C(c3ccccc3)C=CC(c3ccccc3)C2C(=O)N1CCCO (centres undefined) | 82* | 0.2 | 0.2 | 82* | 18 | 5
COC(=O)C1=CNC=C(C(=O)OC)C1c1ccccc1Cl | 84* | 0.2 | 0.3 | 70* | 2 | 7
CCOC(=O)CNC(=O)CSc1nc2cccnc2n1C1CCCCC1 | 16 | 0.8 | 1 | 2 | -6 | -12
COc1ccc(Cl)cc1N1CCN(CCNC(=O)Nc2ccccc2C)CC1 | -4 | 1 | 1.5 | -51 | 3 | 6
CCn1cc(S(=O)(=O)CC(=O)Nc2ccc3c(c2)OCCO3)c2ccccc21 | 36 | 0.6 | 0.3 | 70* | -5 | 23
CCCCOP(=O)(OCCCC)C1(NS(=O)(=O)c2ccccc2)C=CC(=O)c2ccccc21 (centres undefined) | 47 | 0.5 | 0.4 | 60* | -4 | 16
Cc1ccc(C)c(NC(=O)c2nc(-c3ccccc3)n(-c3ccccc3)n2)c1 | 79* | 0.2 | 0.3 | 71* | -1 | 23
COc1ccc(NC(=O)CN2CCN(c3ccccc3F)CC2)cc1 | 55* | 0.4 | 0.3 | 68* | -5 | 2
C/C(=N\N=C(/N)SC1CC(=O)N(c2ccc(Br)cc2)C1=O)c1cccs1 (centres undefined) | 13 | 0.9 | 0.5 | 48 | -5 | 41*
COC(=O)c1sccc1NC(=O)CSc1cccc(Cl)c1Cl | 17 | 0.8 | 0.6 | 45 | -4 | 17
COc1ccc(Cl)cc1C(=O)CSc1nnnn1C1CCCC1 | 76* | 0.2 | 0.9 | 6 | 20 | 35*
O=C(NNC(=O)c1ccncc1)c1ccncc1 | -12 | 1.1 | 1 | 0 | -4 | 10
CCN(CCCNC(=O)CCCn1c(=O)[nH]c2ccccc2c1=O)c1cccc(C)c1 | 48 | 0.5 | 0.4 | 62* | -5 | -3
Cc1ccc(Cl)c2c1NC(=O)C2(O)CC(=O)c1ccc(Br)cc1 (centres undefined) | 61* | 0.4 | 1 | 4 | -6 | 11
CSc1sc(C(=O)O)c(C)c1C(C)=O | -7 | 1.1 | 1.1 | -7 | 2 | 21
SMILES | CYP2C19 inh | CYP2C19 act | CYP2C9 act | CYP2C9 inh | PostGolgi yeast | PostGolgi ctrl
Cc1ccc2cc(CN(CCCO)S(=O)(=O)c3cccc4nsnc34)c(=O)[nH]c2c1 | 1 | 1 | 0 | 100* | 1 | 7
CCN1C(=Nc2ccc(Cl)cc2)SC/C1=C\C(=O)OC | 16 | 0.8 | 0.9 | 9 | 0 | 2
CC(C)c1ccc(OCc2ccc(C(=O)N3CCN(c4ccccn4)CC3)cc2)cc1 | 27 | 0.7 | 0.6 | 43 | -4 | 18
Cc1nc(SCC(=O)Nc2ccc3c(c2)OCCO3)c2oc3ccccc3c2n1 | 96* | 0 | 0.3 | 73* | -5 | -1
Cc1cccc(-c2c3c(=O)n(C)c(=O)n(C)c3cn2C(C)C)c1 | 22 | 0.8 | 0.4 | 57* | -1 | 15
CCC1SC2=NC(C)=C(C(=O)OCCOC)C(/C=C/c3ccccc3OC)N2C1=O (centres undefined) | 78* | 0.2 | 0.1 | 91* | 9 | 18
CCCCc1cc(=O)oc2cc(OCC(=O)N3CCc4ccccc43)ccc12 | 10 | 0.9 | 0.8 | 16 | -9 | 7
COc1ccc(/C=C/C(=O)Oc2cccc(/C=N/NC(=O)c3cccc(F)c3)c2)cc1 | 48 | 0.5 | 0.6 | 42 | -5 | 8
CN(CCc1ccccn1)C(=O)Nc1ccc(F)cc1 | 38 | 0.6 | 0.9 | 8 | 2 | 10
COc1ccc(NC(=O)CSc2nnc(-c3ccccc3C)n2N)cc1 | 58* | 0.4 | 0.3 | 74* | 3 | 0
O=C(Nc1ccc(Cl)cc1C(=O)Nc1ccncc1)c1ccco1 | 0 | 1 | 1.2 | -21 | 18 | 25
CCc1cc2c(N3CCN(c4ccccc4)CC3)ncnc2s1 | 35 | 0.7 | 0.4 | 56* | -2 | 48*
Cc1cc(N2CCC(C)CC2)n2nc(C)c(-c3ccccc3)c2n1 | 6 | 0.9 | 1 | 2 | 1 | 8
CCC(=O)n1nc(-c2ccc(Cl)cc2)nc1NCc1ccccc1 | 8 | 0.9 | 0.5 | 50* | -2 | 4
Cc1cccc(N2CCN(C(=O)CCNC(=O)Cn3ccc4ccccc4c3=O)CC2)c1C | -2 | 1 | 1 | 0 | 2 | 12
COc1ccccc1C(=O)N/C(=C/c1ccc(Br)cc1)C(=O)NCC(=O)O | 37 | 0.6 | 0.7 | 26 | -2 | -16
Cc1ccc(S(=O)(=O)N(C)c2ccc(N)cc2)cc1 | 94* | 0.1 | 2.2* | -118 | -8 | 12
CCOc1ccc(N/C(C)=C/C(=O)c2ccc(C)o2)cc1 | 52* | 0.5 | 0.8 | 21 | -11 | 7

From PubChem BioAssay
